According to ChEMBL document CHEMBL1201862, “PubChem BioAssay data set” (2004):
The campaign covered roughly 400,000 compounds. About 2,100 (0.53%) were called active. Another 14% or so got no clear call; they are omitted. No rule for the calls is given here. This excerpt belongs to a sample that is enriched for actives.

Each compound was assayed against Ataxin-2 (Homo sapiens) (UniProt Q99700) (assay: qHTS for Inhibitors of ATXN expression.).
Type: functional

Chain of Ataxin-2 (Homo sapiens) (Q99700 whole entry): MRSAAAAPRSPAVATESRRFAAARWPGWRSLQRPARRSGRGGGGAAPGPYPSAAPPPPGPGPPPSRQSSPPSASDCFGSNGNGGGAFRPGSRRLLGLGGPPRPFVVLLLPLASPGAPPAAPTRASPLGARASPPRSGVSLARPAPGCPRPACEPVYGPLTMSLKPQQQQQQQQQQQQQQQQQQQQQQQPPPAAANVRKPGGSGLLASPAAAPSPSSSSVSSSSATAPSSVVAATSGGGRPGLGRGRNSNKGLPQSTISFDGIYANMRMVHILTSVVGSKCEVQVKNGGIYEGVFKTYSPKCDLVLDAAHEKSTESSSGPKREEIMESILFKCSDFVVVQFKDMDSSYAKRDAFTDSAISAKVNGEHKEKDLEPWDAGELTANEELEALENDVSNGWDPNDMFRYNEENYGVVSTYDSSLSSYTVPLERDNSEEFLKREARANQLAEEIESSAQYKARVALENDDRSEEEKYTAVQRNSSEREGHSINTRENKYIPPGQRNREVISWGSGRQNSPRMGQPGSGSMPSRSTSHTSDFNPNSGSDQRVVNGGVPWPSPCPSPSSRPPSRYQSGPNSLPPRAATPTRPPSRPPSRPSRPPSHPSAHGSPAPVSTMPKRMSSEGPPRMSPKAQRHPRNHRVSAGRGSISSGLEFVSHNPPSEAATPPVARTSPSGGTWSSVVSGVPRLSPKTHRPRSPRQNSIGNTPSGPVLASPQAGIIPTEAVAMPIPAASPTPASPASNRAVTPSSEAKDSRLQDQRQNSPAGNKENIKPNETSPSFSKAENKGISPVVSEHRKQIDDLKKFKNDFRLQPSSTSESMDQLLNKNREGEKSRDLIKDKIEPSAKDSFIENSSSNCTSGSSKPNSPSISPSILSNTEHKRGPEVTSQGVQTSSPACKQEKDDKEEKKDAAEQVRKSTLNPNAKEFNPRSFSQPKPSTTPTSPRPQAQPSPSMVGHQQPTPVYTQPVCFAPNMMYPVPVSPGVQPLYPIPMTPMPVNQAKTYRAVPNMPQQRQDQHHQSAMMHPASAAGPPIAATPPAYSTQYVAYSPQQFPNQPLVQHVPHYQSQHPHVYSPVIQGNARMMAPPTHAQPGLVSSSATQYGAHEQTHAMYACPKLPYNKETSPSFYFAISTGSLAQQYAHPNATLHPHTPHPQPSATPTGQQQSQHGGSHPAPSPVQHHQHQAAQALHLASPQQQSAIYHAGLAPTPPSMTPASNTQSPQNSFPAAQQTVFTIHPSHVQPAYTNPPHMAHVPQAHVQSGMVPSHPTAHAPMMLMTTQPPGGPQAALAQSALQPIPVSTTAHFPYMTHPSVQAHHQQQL

Structure (SMILES) | Potency
C#CCN1C(=O)S/C(=C\c2cc3c(cc2OC)OCO3)C1=O | inactive
COc1ccc(OC)c(C2CC(=O)N3CN(c4ccccc4F)CSC3=C2C#N)c1 (stereo not drawn) | inactive
C/C(=N\NC(=O)c1ccc(CN2CCOCC2)cc1)c1ccc([N+](=O)[O-])cc1 | inactive
NS(=O)(=O)c1ccc(CCN2C(=O)/C(=C\c3ccc(Cl)cc3)SC2=S)cc1 | 17.8 µM (active)
CCN1CCN(Cc2c(O)ccc3c2O/C(=C\c2ccc(C)cc2)C3=O)CC1 | inactive
Cc1ccccc1NC(=O)c1ccc(N(Cc2ccccc2)S(C)(=O)=O)cc1 | 35.5 µM (active)
CC(C)n1nc(C(=O)NNC(=O)c2ccc(OC(F)F)cc2)c2ccccc2c1=O | inactive
CCOC(=O)CC1(C)c2nc(NC(C)=O)sc2Cc2sc(NC(C)=O)nc21 | inactive
O=C1N=C(Nc2nc3ccccc3[nH]2)c2ccccc21 | inactive
CCCCN(C(=O)c1ccc2ccccc2c1)c1c(N)n(CCCC)c(=O)[nH]c1=O | inactive
CCOc1ccc(CN(C)CC(=O)Nc2cccc3ccccc23)cc1OC | inactive
COc1ccc2cc(-c3nc4ccc(C(=O)O)cc4[nH]3)c(=O)oc2c1 | inactive
COc1ccc(-c2[nH]ncc2CNC(C)c2cn(C)nc2C)c(F)c1 (stereo not drawn) | inactive
CCCCN=C(S)NNc1c(Cl)cc(Cl)cc1Cl | inactive
Cc1cccc(-n2cnc3cc(C(=O)NCCN4CCOCC4)ccc32)c1 | inactive
CN(CCC#N)C(=O)COC(=O)c1ccccc1C(=O)c1ccc(Cl)c([N+](=O)[O-])c1 | 29.9 µM (active)
O=C(N/N=C/c1c[nH]c2ccccc12)c1cc(-c2ccc(-c3ccccc3)cc2)[nH]n1 | 39.8 µM (active)
CC(C)(C)OC(=O)N1CCC(NC(=O)c2[nH]cnc2C(=O)Nc2cccc(Cl)c2)CC1 | 35.5 µM (active)
CN1CCN(c2ccc([N+](=O)[O-])c(-n3nc(-c4ccccc4)c4ccccc4c3=O)c2)CC1 | 35.5 µM (active)
COc1ccc(-c2ccc(CN3C(CC(C)C)C(=O)N(Cc4cn(CC5CCCCC5)nn4)CCS3(=O)=O)cc2)cn1 (stereo not drawn) | 10 µM (active)
Cc1ccccc1CN(C)C1CCN(C)CC1 | inactive
COc1cccc(C2NC(=O)CCC2[N+](=O)[O-])c1 (stereo not drawn) | inactive
COc1cc2c(cc1OC)C(c1ccccc1)N(C(=O)CCl)CC2 (stereo not drawn) | 25.1 µM (active)
O=C(Cn1ccc([N+](=O)[O-])n1)NCc1ccccc1 | inactive
O=C(CSc1nc(-c2ccccc2)[nH]c1-c1ccccc1)Nc1ccc2c(c1)OCCO2 | 39.8 µM (active)

Structure (SMILES) | Potency
CCc1cc2c(C)cc(=O)oc2cc1OC(=O)C1CCCN1C(=O)OC(C)(C)C (stereo not drawn) | inactive
N#CCC(=O)N/N=C/c1cc(-c2ccccc2)n(-c2ccc(Cl)cc2)c1-c1ccccc1 | inactive
COc1ccccc1CNC(=O)c1cnn(-c2nccc(-c3cccs3)n2)c1C | inactive
O=C(OCCOc1ccccc1Cl)c1cc(S(=O)(=O)N2CCCCC2)ccc1N1CCOCC1 | inactive
CC(C)C[C@H](N)c1nnc(S(=O)(=O)Cc2cccc(F)c2)o1 | 39.8 µM (active)
COc1ccccc1-n1c([S-])c(C(=O)Nc2ccccc2C(F)(F)F)[n+]2ccc(C(=O)NCCO)cc12 | inactive
COC(=O)c1cnc(SCc2ccc(Cl)cc2)n1C | inactive
NNC(=O)c1sc(-c2ccccc2)cc1N | inactive
Cc1ccc(C(=O)c2oc3ccccc3c2NC(=O)c2cc(-c3ccccc3O)[nH]n2)cc1 | inactive
CC(=O)C1=C(C)NC(SCC(=O)Nc2nc3ccccc3s2)=C(C#N)C1c1ccc(Cl)cc1 (stereo not drawn) | inactive
CCOC(=O)c1c(CC(C)C)csc1/N=C/C1C(=O)CCCC1=O | inactive
COc1ccc(Sc2ccc(-c3nc4cnccn4c3NC3CCCCC3)cc2OC)cc1 | inactive
Nc1c(S(=O)(=O)c2ccccc2)c2nc3ccccc3nc2n1C1CC1 | inactive
COc1ccccc1N/C=C/c1onc(C)c1[N+](=O)[O-] | inactive
Cc1ccccc1CN1CCN(Cc2cc3ccccc3o2)CC1CCO (stereo not drawn) | 8.44 µM (active)
Cc1ccc(C(=O)c2coc3c2C(=O)C(=O)c2ccccc2-3)cc1 | 39.8 µM (active)
Cc1ccccc1N=C(S)NNC(=O)c1cccc(Br)c1 | inactive
COc1ccccc1NC(=S)NC(=O)CCc1ccccc1 | inactive
COc1ccccc1OCc1nnc(SCC(=O)N2CCCCC2)o1 | inactive
C=C1C(=O)[C@]23C[C@H]1CC[C@H]2[C@]1(C)[C@@H](O)CC[C@@](C)(C(=O)O)[C@H]1C[C@@H]3O | 12.6 µM (active)
Cc1occc1C(=O)NNC(=O)Nc1ccc(Cl)c(Cl)c1 | inactive
CN1CCc2c(sc3c2C(=O)NC(/C=C\c2ccccc2)N3)C1 (stereo not drawn) | inactive
OC(CNC1CCCC1)COc1ccc(-c2ccccc2)cc1 (stereo not drawn) | inactive
Sc1nc(-c2ccccc2)cn1/N=C/c1ccccc1Br | inactive
O=C(N/N=C/c1cc(Cl)cc([N+](=O)[O-])c1O)c1ccccc1NS(=O)(=O)c1cccs1 | inactive

Structure (SMILES) | Potency
N#CC(Sc1ccccn1)c1ccc(Cl)cc1 (stereo not drawn) | inactive
COC(=O)[C@]12CCCCC=C1N(CCC1=CCCCC1)C(=O)[C@H](CC(=O)NCc1cccc3ccccc13)C2 | 25.1 µM (active)
O=C(Nc1nnc(-c2ccccc2)o1)c1ccc(Cl)cc1 | 39.8 µM (active)
O=C1N=C(N2CCN(c3ccccc3)CC2)S/C1=C/c1ccco1 | inactive
CC(C)C(NC(=O)c1c(F)cccc1F)C(=O)NCCc1ccc(S(N)(=O)=O)cc1 (stereo not drawn) | inactive
COc1cc2cc(CNc3ccccc3)c(=O)n(CC(=O)Nc3ccccc3)c2cc1OC | inactive
CCn1c(=N)c(C(=O)NCCCOC)cc2c(=O)n3cccc(C)c3nc21 | inactive
Cc1ccc(S(=O)(=O)c2cc3ccccc3nc2N)cc1 | inactive
CN1CCN(c2ccc(NC(=O)c3ccc(-c4ccc(Cl)cc4)o3)cc2)CC1 | 25.1 µM (active)
CCCCn1nc(C(=O)Nc2cc(C(F)(F)F)ccc2N2CCOCC2)ccc1=O | 39.8 µM (active)
Clc1ccc(/C=C\c2[nH]ccc3c4ccccc4nc2-3)cc1 | inactive
Cc1ccc(S(=O)(=O)N(C)c2ccc(OC(=O)c3cccs3)cc2)cc1C | inactive
O=C(NN/C=C1\C(=O)N(c2ccc(Cl)cn2)C(=O)c2ccccc21)c1ccncc1 | inactive
COc1cc(/C=C/c2ccc3cccc(O)c3n2)ccc1O | inactive
O=C1C(Cl)=C(NC2CCCCC2)C(=O)N1Cc1ccccc1 | inactive
CCCCN(C(=O)CSc1nnc2ccccn12)c1c(N)n(Cc2ccccc2)c(=O)[nH]c1=O | inactive
O=C(COc1coc(CN2CCc3ccccc32)cc1=O)N1CCCCC1 | inactive
O=C(O)c1cccc(N2C(=O)c3cc4cccc(Br)c4cc3C2=O)c1 | inactive
Cc1ccc2cc(C#N)c(NCCN=C(S)NCCCN3CCOCC3)nc2c1 | inactive
Cc1ccc(SC2=C(Sc3ccc(C)cc3)C(=O)c3ccccc3C2=O)cc1 | inactive
Cc1cccc(C)c1OCC(O)CNC(C)c1ccccc1 (stereo not drawn) | inactive
CCc1cccc(NC(=O)C2CCN(c3ncnc4sc(C)c(C)c34)CC2)c1 | 33.6 µM (active)
O=C(OCC1OC(n2cc(Br)c(=O)[nH]c2=O)C(Br)C1O)c1ccccc1 (stereo not drawn) | inactive
CC(C)Cc1cc(C(=O)N2CCC(N3CCC(C(=O)N4CCCC4)CC3)CC2)[nH]n1 | inactive
COC(=O)C(N)Cc1ccc(OC)c([N+](=O)[O-])c1 (stereo not drawn) | inactive

Structure (SMILES) | Potency
O=S(=O)(O)c1ccc(N2N=C(c3ccccc3)CC2c2ccccc2)cc1 (stereo not drawn) | inactive
CCCCCCSc1cc(-c2nc3cnccn3c2NCCCC)ccc1OC | inactive
COc1ccc(C(=O)Cn2c(C(C)=O)nc3ccccc32)cc1 | 33.6 µM (active)
COc1ccccc1NC(=O)Nc1nc(C(N)Cc2ccc(C(F)(F)F)cc2)cs1 (stereo not drawn) | 39.8 µM (active)
Cc1ccccc1NC(=O)c1cc2c(=O)n3cccc(C)c3nc2s1 | inactive
O=C(COC(=O)C1CC(=O)N(Cc2ccccc2)C1)Nc1cccc([N+](=O)[O-])c1 (stereo not drawn) | inactive
CCOC(=O)c1c(-c2ccc(Cl)cc2)csc1NC(=O)CNCc1ccco1 | inactive
COc1ccc(C(CNC(=O)c2ccc(-c3ccccc3Cl)o2)N2CCCC2)cc1 (stereo not drawn) | 17.8 µM (active)
O=C(Cc1cccc2ccccc12)Nc1cc(C(=O)O)cc(C(=O)O)c1 | inactive
CCC(=O)Oc1ccc2c(C)c(Cl)c(=O)oc2c1 | inactive
Clc1cccc(N/N=C/c2ccc(N3CCOCC3)s2)c1 | 39.8 µM (active)
O=[N+]([O-])c1ccc(/C=N/Nc2ncc(-c3ccccc3)cn2)cc1 | inactive
O=C(Cc1cc(=O)oc2cc(O)ccc12)NC(Cc1ccc(Cl)cc1)C(=O)O (stereo not drawn) | inactive
Cn1nc(C(=O)OCC(=O)Nc2ccccc2OC(F)F)c2ccccc2c1=O | inactive
COc1cccc(N=Nc2ccc3cccnc3c2O)c1 | 11.2 µM (active)
CC(NC(=O)/C(C#N)=C/c1ccc(OCC(=O)O)cc1)c1ccccc1 (stereo not drawn) | inactive
Clc1cccc(CSc2ccc(-c3ccco3)nn2)c1 | inactive
CC(C)Cn1c(N)c(C(=O)NCCN2CCOCC2)c2nc3ccccc3nc21 | inactive
CCN(CC)CCNC(=O)CSc1c2c(nc3cc(Cl)ccc13)CCCC2 | 35.5 µM (active)
COCCN1C=C(C(=O)OC)C(c2ccc(Cl)cc2)C(C(=O)OC)=C1 | inactive
CCOC(=O)c1cc2c(=O)n3ccccc3nc2n(Cc2ccco2)/c1=N\C(=O)c1cccc(Br)c1 | inactive
O=C(O)COc1ccccc1/C=N/Nc1ccc(S(=O)(=O)Nc2ccc(Cl)cc2)cc1[N+](=O)[O-] | inactive
O=S(=O)(O)c1cccc(N=Nc2c(O)ccc3ccccc23)c1 | 39.8 µM (active)
